Rows were chosen to be rich in hits. Some 1.2% of all compounds tested hit in one or more screens of this group.
HIF act – HIF pathway transcriptional activation | U2OS HRE-luciferase reporter, luminescence; normalized: DMSO 0%, desferrioxamine 100% | activation, % at 7.5 µM (by protocol) | 300,000 tested, 0.32% active | AID 1910;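 active means mean activation of at least 10% of the iron chelator positive control signal, with at least half of replicates also reaching 10%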
CR mimetic SO – yeast age-related superoxide inhibition as caloric restriction mimetic; S. cerevisiae aged cells, superoxide DHE fluorescence; stronger effect = lower value; superoxide response (% of plate mean), % at 10 µM; 330,000 tested, 0.18% active; AID 2690;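 active means superoxide response under a set limit, about three screen SD below normal, cut at about 65% in these data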;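 further: yeast aged for seven days with compound at 30 °C before DHE staining; 100% = average MFI of all compound-treated wells on the plate with controls excluded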
HDAC3 inh – human HDAC3 inhibition | O15379 | recombinant HDAC3, fluorogenic peptide/trypsin coupled, fluorescence | inhibition, % at 8.3 µM | 320,000 tested, 0.15% active; in the data active means inhibition above about 26%, passing the limit was not always enough
LANA-H2A inh – blocks KSHV LANA binding to histone H2A/H2B; AID 2629; 320,000 tested, 0.6% active; inhibition, % (no concentration beside the values); cell-free LANA-H2A/H2B peptide, fluorescence polarization; Q9QR71; in the data active means inhibition mostly above about 10%, no sharp cut-off; inactive means mostly below about 6.7%
CR mimetic CP – confirmation of caloric restriction mimetics inhibiting yeast age-related superoxide; shares compounds with CR mimetic SO; S. cerevisiae aging, superoxide DHE fluorescence; stronger effect = lower value; superoxide response (% of plate), % at 10 µM; 850 tested, 1% active; AID 434994;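 active means superoxide signal below 65% of the plate average of sample wells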;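 further: cells aged with compound for 7 days at 30 degrees C before staining; 100% equals mean DHE fluorescence of all compound wells on the plate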
DHE counter – compound alters DHE oxidation or fluorescence in yeast; shares compounds with CR mimetic SO; S. cerevisiae BY4741, flow cytometry; stronger effect = lower value; fluorescence response, % at 10 µM; 850 tested, under 10 active; AID 435000;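 active means fluorescence response below 15%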;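 further: percent of the mean fluorescence averaged over all compound wells on the plate; lower means stronger quenching of DHE signal or ROS scavenging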
* marks the source's active call; other numbers are inactive results; / = no result given.

SMILES	HIF act	CR mimetic SO	HDAC3 inh	LANA-H2A inh	CR mimetic CP	DHE counter
Cn1c(=O)[nH]c(=O)c2c1nc(N1CCNCC1)n2Cc1ccccc1	-1	102	3	-1	/	/
O=S(=O)(NCCn1ccc2ccccc21)c1ccccc1	0	65*	1	-2	110	107
CC1(C)CC(N2CN(C3CCCCC3)CC2=O)CC(C)(C)N1	0	61*	2	3	118	110
CC(=O)Nc1cc2c(cc1NC(=O)Cn1nc(-c3ccccc3F)ccc1=O)OCCO2	0	62*	-1	3	100	110
CCc1cc(C(=O)N(CC)CC(=O)Nc2ccc(OC)cc2)sc1C	/	107	1	2	/	/
Cc1cc(NC(=O)CSc2nnc(-c3ccc(S(=O)(=O)N4CCCC4)cc3)n2C)no1	0	51*	6	2	90	108
CSc1ccc(NC(=O)NCc2ccccc2)cc1	3	96	/	-1	/	/
CC(Oc1ccc(-c2nccc(-c3ccccn3)n2)cc1)C(=O)NN (stereo unspecified)	1	104	1	0	/	/
NC(=S)c1ncc(C(F)(F)F)cc1Cl	0	88	-5	-2	/	/
Cc1ccc(CNC(=O)C2CC(=O)N(C3CCCC3)C2)cc1 (stereo unspecified)	/	89	0	-1	/	/
CNC(=O)c1c(NC(=O)c2ccc(S(=O)(=O)N(C)c3ccccc3)cc2)sc2c1CCN(C(C)C)C2	-1	54*	-3	-1	92	97

From PubChem BioAssay
